Screening data deposited in PubChem BioAssay by National Center for Advancing Translational Sciences (NCATS).
FBPA Giardia inh: blocks Giardia fructose-bisphosphate aldolase activity. A8B2U2. purified Giardia FBPA. Potency, µM (highest dose often 59.6 µM), inactives show top-dose activity, negative = inhibition, hits mostly inhibitors. actives 0.71% (n = 290,000); note: potency is the fitted concentration of half-maximal effect; nearly all actives have a fitted effect of over 55% in size
Target sequence (A8B2U2 whole entry, looked up): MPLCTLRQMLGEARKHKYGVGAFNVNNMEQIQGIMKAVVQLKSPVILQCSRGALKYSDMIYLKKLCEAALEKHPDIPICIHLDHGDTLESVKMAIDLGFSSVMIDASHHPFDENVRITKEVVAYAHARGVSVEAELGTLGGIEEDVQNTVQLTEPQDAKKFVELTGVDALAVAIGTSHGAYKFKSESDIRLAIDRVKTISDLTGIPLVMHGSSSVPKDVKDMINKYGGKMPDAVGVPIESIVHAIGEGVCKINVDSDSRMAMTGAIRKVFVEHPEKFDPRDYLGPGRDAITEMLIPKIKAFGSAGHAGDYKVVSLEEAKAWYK
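Giardia FBPA (40 nM reagent) was preincubated 10 min at RT with compound (up to 57.5 uM final), then substrate plus GAPDH/TPI/NAD/arsenate coupling system with diaphorase/resazurin was added; resorufin fluorescence (525/598 nm) was read after 20 min.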
Marburg entry inh: Marburg virus entry inhibition | Potency, µM (top dose mostly 37.8 µM), without a hit: at the top dose activity change, negative = inhibition, most hits filed as inhibitors | actives 1.8% (n = 300,000) | Marburg virus pseudotyped entry inhibition, cell reporter; calls by dose curve; tested in HEK293 cells; note: potency is the fitted concentration of half-maximal effect
LASV entry inh: blocks Lassa virus binding to or entry into cells; Lassa virus pseudotype entry inhibition, cell reporter; Potency, µM (doses to about 37.9 µM), inactives show top-dose activity change, negative = inhibition, most hits filed as inhibitors; actives 1.2% (n = 300,000); calls by dose curve; tested in HEK293 cells; note: potency is the fitted concentration of half-maximal effect; nearly all actives have a fitted effect of over 50% in size
HCV inhibitor: inhibitors of hepatitis C virus infection; AID 651820; Huh7.5.1 HCVcc-Cre infection, luciferase reporter, 44 h; actives 3.4% (n = 340,000); Potency, µM (titrated, usually from 41.8 µM), without a hit: top-dose activity change, negative = inhibition, usual class: inhibitors; note: potency is the fitted concentration of half-maximal effect
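Cells (1,000/well) were plated 4 h before compound, then infected with HCVcc-Cre virus (~0.5 moi). After 44 h further culture, infection was read as luciferase luminescence following a 15 min substrate incubation at room temperature.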
FMDV antiviral: blocks foot and mouth disease virus. FMDV antiviral cell-based qHTS. actives 1.2% (n = 410,000). Potency, µM (highest dose often 57.9 µM), for the others: at the highest dose activity change, negative = inhibition, actives largely listed as inhibitors; calls by dose curve; tested in HEK293T cells; note: read-out not given here; potency is the fitted concentration of half-maximal effect; nearly all actives have a fitted effect of over 45% in size
HCMV inh: blocks human cytomegalovirus replication; AID 1259415; actives 4.5% (n = 410,000); HFF cells, HCMV-luciferase reporter, 72 h; hits give low values; activity change, negative = inhibition, % at 57.5 µM; in the data active = activity change below about -60%; inconclusive = no clear call, values can overlap the other calls; inactive = above about -39%
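Luciferase read-out from HCMV-luciferase-infected HFFs (MOI 1 PFU/cell) 72 h post infection at 37C; compounds added after 16 h cell attachment; activity normalized between buffer-only basal and Salinomycin (10uM) inhibitor controls.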
* = called active by the depositor; ? = inconclusive; · = not tested or not shown; ! = a repeat was not active; [ ] = another dose, or the depositor's remark. Compounds with a hit are over-represented: about 8.3% of the library has one in this group of screens. Unless noted, calls come from the whole dose curve; as a rule, active = well fitted curve in the direction sought with a large enough effect; inconclusive = small, poorly fitted or top-dose-only effect, or another doubt; inactive = no such curve, though single readings can be large; an effect the other way counts as inactive or inconclusive. % is set by controls: 0 for no effect and ±100 for the full control effect.

SMILES	FBPA Giardia inh	Marburg entry inh	LASV entry inh	HCV inhibitor	FMDV antiviral	HCMV inh
C=CCn1c(COc2ccccc2F)nnc1SCC(=O)c1c[nH]c2ccccc12	-4%	13µM*	?	?	-30%	-34
O=C(C1CCC(=O)N(C2CCCC2)C1)N1CCN(Cc2cccc(Cl)c2)CC1 (centres undefined)	·	29%	-12%	-2%	-7%	-72*
OC(c1ccncc1)(c1ccc(F)cc1)c1ccc(F)cc1	6%	27%	?	2%	-21%	-19
Cc1ccc(CNC(=O)CSc2nc3n[nH]c(C)c3c(=N)n2-c2ccccc2Cl)cc1	·	·	5%[46.1 µM]	·	-3%	-4
C=C1C(=O)[C@@]23[C@H](O)C[C@@H]4C(C)(C)CC[C@H](O)[C@]4(C)[C@@H]2C[C@H](O)[C@@H]1[C@H]3O	0%	21µM*	?	2%	?	-76*
COC(=O)CC1=CO[C@@H](O)[C@@H]2C(CO)=CC[C@@H]12	·	16%[14.2 µM]	·	·	·	·
Cc1ccc(Sc2ccc(/C=N/O)cc2[N+](=O)[O-])cc1	14%	?	?	11µM*	-21%	18
Cc1cc(C)cc(NC(=O)c2cccc3c2C(=O)N(C2CCCCC2)C3)c1	·	?	2%[46.1 µM]	16%	-16%	-1
CCS(=O)(=O)N(C)C[C@@H]1OCc2ccccc2-c2c(n(C)c3ccccc23)C(=O)N([C@H](C)CO)C[C@@H]1C	·	·	·	·	·	-7
O=C(NCc1nc2cccnc2n1Cc1ccc(F)cc1)c1ccccc1C(F)(F)F	·	·	6%[46.1 µM]	·	-7%	-61*
Cc1cccc(N2CCN(C(=O)C3CCN(C(=O)c4cc5sccc5n4C)CC3)CC2C)c1 (centres undefined)	·	?	·	·	?	-84*
CC[Se]CC[C@@H](N)C(=O)O	·	-8%	·	·	·	·
Cc1cccn2c(=O)c3cc(C(=O)NC4CCCC4)c(=N)n(CCCN4CCOCC4)c3nc12	-2%	3.5µM*	-12%[46.1 µM]	-19%	-8%	-25
CC(N)C(=O)OC(C)(C)Cc1ccc(Cl)cc1 (centres undefined)	-4%	10µM*!	?	-11%	-14%	-19
O=C(NCCc1ccccc1Cl)c1ccc2c(=O)n(-c3ccccc3)c(=O)[nH]c2c1	·	-26%[46.1 µM]	8%[46.1 µM]	·	?	?
O=C(COC(=O)/C=C/c1ccc(F)cc1)NCc1ccc2c(c1)OCO2	·	9%[46.1 µM]	25%[46.1 µM]	3%	-8%	?
COC(=O)C1=CN(Cc2ccccc2)C=C(C(=O)OC)C1c1cc(F)ccc1F	-3%	-36%	7.1µM*	-23%	-20%	-23
CCOC(=O)Cc1csc(Nc2ccc(Cl)cc2)n1	2%	·	·	?	13%	-72*
O=C(NC1CCCCC1)C(c1ccco1)N(C(=O)c1csnn1)c1ccccc1 (centres undefined)	-7%	4%[46.1 µM]	-6%[46.1 µM]	-1%	15%	1
Cc1c(CC(=O)NCCCC(=O)O)c(=O)oc2cc3c(cc12)CCC(C)(C)O3	-1%	?	?	12%	6.3µM*	-86*
CC(C)(C)Nc1oc(-c2ccccc2)nc1-c1ccc(C(F)(F)F)cc1	1%	-17%[14.2 µM]	·	·	·	·
O=C(NC1CCCN(Cc2ccc(Cl)cc2)C1)c1cnc2ccccn2c1=O (centres undefined)	-4%	?	?	?	-29%	-65*
O=C(CSc1nc2ccccc2c(=O)n1CCCN1CCOCC1)c1c[nH]c2ccccc12	-12%	?	?	14µM*	-1%	?
COc1ccccc1NC(=O)C1=C(C)Nc2nc(SCc3ccccc3Cl)nn2C1c1ccccn1 (centres undefined)	·	9%[46.1 µM]	-13%[46.1 µM]	·	?	-14
COc1ccc(-c2noc(CCCC(=O)NC3CCCCC3)n2)cc1	6%	?	-30%[46.1 µM]	?	-22%	-72*
SMILES	FBPA Giardia inh	Marburg entry inh	LASV entry inh	HCV inhibitor	FMDV antiviral	HCMV inh
CCOC(=O)c1c(-c2ccccc2)csc1NC(=O)/C(C#N)=C/c1ccc(O)c(OC)c1	-13%	4%	-11%	-20%	?	-65*
Cc1nc2nc(NC(=O)c3ccc(C(C)(C)C)cc3)[nH]n2c(=O)c1C	·	29%[46.1 µM]	0%[46.1 µM]	·	-13%	-20
COCC1CCCN(Cc2ccc3c(c2)CN(C(=O)c2ccc(-c4ccc(C)o4)cc2)CCO3)C1 (centres undefined)	·	·	·	·	8%	·
O=C(COC(=O)/C=C/c1ccc2c(c1)OCO2)NCc1ccc(F)cc1	·	·	·	·	-25%	-64*
O=[N+]([O-])c1ccc(-c2nc(NCC3CCCO3)c3ccccc3n2)cc1 (centres undefined)	-8%	-16%	-6%	?	-17%	-14
OC(c1ccccc1)C(O)c1ccccc1 (centres undefined)	·	·	·	9%	-11%	26
COC(=O)CCn1nnc(-c2ccc(C(C)C)cc2)n1	7%	?	?	-1%	?	-62*
O=C(COC(=O)c1ccccc1F)NCc1ccc2c(c1)OCO2	·	·	·	-6%	26%	-28
O=C1/C(=C/c2cccs2)SC(=S)N1CCC(=O)N1CCCCC1CCO (centres undefined)	·	?	16%[46.1 µM]	-9%	0%	-96*
CC1CCCN(c2ncnc3c2cnn3-c2ccc(Cl)cc2)C1 (centres undefined)	-1%	·	·	-2%	25µM*	-98*
CC1CCC(NC(=O)c2nn(C)c3c2CS(=O)(=O)c2ccccc2-3)CC1 (centres undefined)	·	·	·	15%	-7%	-36
NC(=O)COc1ccc2oc(=O)cc(-c3cc4ccccc4o3)c2c1	3%	·	·	7%	-26%	-14
C[C@H](NC(=O)c1cc2c([nH]c3ccccc32)c(-c2ccccc2)n1)C(=O)O	-11%	·	·	3%	-4%	-15
COc1ccc(CCNC(=O)c2cc3c(=O)n4cccc(C)c4nc3n(CCCN3CCOCC3)c2=N)cc1	18%	·	·	?	0%	-95*
COc1ccc(NC(=O)c2cc(C3CC3)nc3c2cnn3C(C)C)cc1OC	·	·	·	10µM*	-19%	?
Cc1ccc(/C=C2\SC(=S)N(CCC(=O)N3CCCCC3)C2=O)cc1	·	-4%[46.1 µM]	10%	5%	5%	6
CCCNC(=O)CCn1nc(-c2ccc(C)cc2)c2ccccc2c1=O	5%	·	-21%[46.1 µM]	-18%	8%	-65*!
Cc1ccc(S(=O)(=O)N[C@H]2COC(=O)C/C=C\[C@@H](C)[C@H](NS(=O)(=O)c3ccc(C)cc3)COC(=O)C/C=C\[C@H]2C)cc1	1%[12.9 µM]	·	·	·	·	·
C=CCOC1=CS(=O)(=O)N(Cc2ccc(Br)cc2)c2ccc(Br)cc21	·	·	·	20µM*	-22%	16
COc1cc(NC(=O)c2cccc3c2C(=O)N(C2CCCCC2)C3)cc(OC)c1OC	·	?	?	6.3µM*	?	-91*
C/C=C1/C[N@@+]2(C)CC[C@]34C(=C(C=O)[C@H]1C[C@H]32)Nc1ccccc14	·	·	·	·	-11%	·
Cc1ccc(N2CCN(C(=O)Nc3cccc([N+](=O)[O-])c3)CC2C)cc1 (centres undefined)	-1%	?	?	-26%	?	-65*
COc1ccc(S(=O)(=O)N2CCN(C(=O)c3cc4c(s3)CCC4)CC2)cc1	·	0%	?	-13%	?	-78*
O=C(CCCc1nc(-c2ccccc2Cl)no1)NC1CCCC1	-7%	·	·	4%	?	-74*
